This assay concerns VDR:RXRa (NR concentration 270 nM, RXRa partner concentration 90 nM). Kind of assay: PBM binding z-score (relative to random genomic background probes); higher = stronger binding; sequences stand for … in GC…GCGATTGACAGCGTAGAATGAAGG
The method, then: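 Protein-binding microarray (Agilent 4x180K custom design, double-stranded 60-nt probes: 5' GC cap, 34-nt variable region, 24-nt constant primer region; full probe sequence given). Purified or IVT nuclear receptor:RXRα heterodimers (3:1 NR:RXRα, mostly 270:90 nM) or homodimers were incubated for 1 h in PBS with 2% milk and no ligand, then detected with Alexa488 antibodies. Fluorescence from o1-orientation probes (~5 replicates averaged) was converted to z-scores against 500 random hg19 background probes. Variable regions are seed direct-repeat (DR0–DR5) sites, all their single-nucleotide variants and half-site ablations.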
As to ATCGAAAGCTCGACGAGGTGAGTATACACCGTTT, the PBM binding z-score was -0.25.

Take AACGAAAGGTCGTGAGGTGAGTATACAGAAAGGC: the PBM binding z-score came to 3.68.

Turning to CCTTACGGGTCACTGCAGGTTATAGCATCGGAGT, the PBM binding z-score came out at 4.19.

TCTTGTAGATCAAGCAGGTTAAGAGAGCCTGAGT showed a PBM binding z-score of 0.331.

As to CCCACTGGGCCATCAGGTCATTGATATCAACGTT, the PBM binding z-score was determined as 1.89.

Consider CCGACTGGGGCAAGGTTACTATAACGCACAGCCA, for which the PBM binding z-score is 0.0885.

ACAGACAGGTGATGAAGGTAACTCAAGCTATCAT gave a PBM binding z-score of 0.0355.

For CAGCCTAGGTCAGGGCCAGGATAGGAGGAACGTT, the PBM binding z-score worked out at 0.0936.

The sequence TCTCGGAGGATACGAAAGGTCAGAGCTCGACATC returned a PBM binding z-score of 2.6.

The sequence TCTTGTAGATCAACAGGAGTTTAAGAAAGATCGA came in with a PBM binding z-score of 0.517.

For ATCTCTAGATAAAGTTCAGTGAAAGATCGATAGA, the PBM binding z-score worked out at 1.03.

GCTGCTAGATCAACTGATGGTCAGCTAAAGCTCG: the PBM binding z-score was -0.766.

CATACAGGGTCAGCCAGGCCAGAGTAGGGACGGC gave a PBM binding z-score of 4.58.

On to CCTACTGGGCCACGAAAGGTCATTGTTTCAGTGA, for which the PBM binding z-score worked out at 4.25.

In turn, CCAACTGGGGCAAAGGTTACCATACTCAGTACGA came in with a PBM binding z-score of 1.7.

As for CCTATTAGTTGACCATATGGGCAACCGAAGCTCG, the PBM binding z-score came to 0.234.

For the sequence CCAGACATGTGAGAAGGTAACTCAGCCTCGATTA, the PBM binding z-score is -0.439.

Take CCTTACGGGTCACTCACAGGTTATAGCATTTGGA: the PBM binding z-score stood at 3.6.

With ATATATAGGTTACATCCGGGTCATTCAGGCTATG, the PBM binding z-score was determined as 4.58.

The sequence CCTAGTTGGTCAGGAGTTCACACACCGGATATGA came in with a PBM binding z-score of 3.54.

Regarding GCTTGTAGATCTAGGTTAAGAAAGACTAAGCTAA, the PBM binding z-score was -0.392.

The sequence TCATATAGGTAATACAGGTGAATGTCGGCATCTA gave a PBM binding z-score of 1.3.

On to CGTCCAAGTTCAACTAAGGTAACGTAAAGCACGC, for which the PBM binding z-score was 4.16.

The sequence TCTGCGAGGTCAGTTGGTCAGCTAACGAGCTGCC yielded a PBM binding z-score of 3.43.

For AGAACGGGGGCACGCTGAGTTGATAGCAGAGTAG, the PBM binding z-score is 4.23.

With TCTCAGAGGACACGAAGGTCAGAGCTTTCCAGAG, the PBM binding z-score was determined as 2.75.

CCTATTAGTTGACCATACGGGCAACCGAAGCTCG showed a PBM binding z-score of 0.598.

In turn, CGTCCAAGGTCAAAGGTCAGTGAAGAGATGACGG displayed a PBM binding z-score of 6.76.

In turn, GTACCAAGGTGAATAGGTCGTTCATGAGTAGGCG had a PBM binding z-score of 1.06.

Consider ATCTCTAGGTACGACTCAGTTCAGTGAAGAACGC, for which the PBM binding z-score stood at 1.28.

As for TCTAGTTGGTCACGGAGGCCACACACGACGGGTA, the PBM binding z-score came to 2.19.

In turn, GCTCTGAGGACAAGGTCAGAGCTTTGTCCGTAGA registered a PBM binding z-score of 1.68.

For GCTCGGAGGACAAGGTTAGAGCTTTGTCCGTAGA, the PBM binding z-score is -0.341.

Sequence TGAATGAGGTTGAAGATCAGGGAACGTGGCGTCG yielded a PBM binding z-score of -0.171.

CTACCAAGGTGAACTAGGTCGTTGATTACTATTC returned a PBM binding z-score of 3.56.

GTACCAAGGTGAATAGGTCGCTGATGAGTAGGCG yielded a PBM binding z-score of 0.351.

CCTTACGGGTCACGATGTTATAGCACGACGAGCG had a PBM binding z-score of 3.73.

On to CATACAGGGTCAGCTAGGCCAGAGGAGGGACGGC, for which the PBM binding z-score turned out to be 3.53.

For the sequence CATAGCAGGCCAGGGTCACTCAAGCATTTCGCTT, the PBM binding z-score was found to be 2.92.

For GCTATTAGTTGAATGGGCAACCGAATGATTCTCG, the PBM binding z-score is -0.287.

The values are drawn from the supplement of paper PMC6555819.
